40 compounds from PubChem BioAssay (NCI) can be followed below.

Compounds without any hit were thinned out: in the full panel of roughly 83,000, 20% have a hit.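 Assay: single dose, 48 h. Readout: percent growth (0 = no net growth; negative = cell death). Active: <10.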 Values without a mark were called inactive. Active and inactive are the calls of the source.

The assay has as its system HL-60(TB) leukemia. As to the kind of experiment: NCI-60 one-dose screen, 48 h (100 = growth as untreated, 0 = no growth, -100 = all killed). The following applies: 10 µM unless noted.
Turning to `COc1ccc(C(=O)/C=C/c2ccc(OCc3ccccc3)c(OC)c2)cc1OC`, the growth is 5.55% (active). Regarding `Cc1ccc2nc3c(nc2c1)c1cc(I)ccc1n3CCN(C)C`, the growth is 13.7%.

With `CC(C)C1=C[C@@]23CC[C@@H]4[C@](C)(CCC[C@]4(C)C(=O)NCc4ccccc4)[C@H]2C[C@@H]1[C@H]1C(=O)CCC(=O)[C@H]13`, the growth is 53.5%. In the case of `CC(C)c1sc(NC(=O)c2cc(NC(=O)c3cc(NC(=O)c4cscn4)cn3C)cn2C)nc1C(=O)NCCCN(C)C` it was -22.6% (active).

`Cc1ccc(C2CC(c3ccc(NC(=O)Nc4ccccc4)cc3)=NN2c2ccc(S(N)(=O)=O)cc2)cc1` (stereo not given): the growth was -42.5% (active). In the case of `O=c1nc(-c2ccccc2)cc(-c2cc3ccccc3nc2Cl)[nH]1` it was -34.7% (active); in that of `O=c1c(-c2nc(-c3ccccc3)c(-c3ccccc3)[nH]2)coc2ccc(F)cc12`, 54.3%; in that of `Cn1cc(-c2nc(N)nnc2-c2c[nH]c3ccc(Br)cc23)c2cc(Br)cnc21`, -35.8% (active). In the case of `COc1cc(CNC(=O)C[C@H](C)CCC=C(C)C)ccc1OCc1cn(-c2cccc(C(F)(F)F)c2)nn1` it was 96.3%. Consider `Cc1sc2c(c1C)C(c1ccc(Cl)cc1)=N[C@@H](CC(=O)NCCCCCNC(=O)COc1ccc(C3CCC(=O)NC3=O)cc1)c1nnc(C)n1-2` (stereo not given in full), for which the growth was -16.6% (active). As for `Cn1cc(/C=C(/SS/C(=C/c2cn(C)c3cccc(C(=O)O)c23)C(=O)O)C(=O)O)c2c(C(=O)O)cccc21`, the growth is 99.2%. In the case of `COc1ccc(N=Nc2c(N)nn3c(N)c(C#N)c(-c4ccccc4)nc23)cc1` it was 80.8%; in that of `Cc1c(C(=O)NNC(=O)c2ccc(Cl)cc2)nnn1-c1ccc(Br)cc1`, 102%; in that of `COc1cc2oc(-c3cccc(C(=O)Nc4ccc(Cl)cc4)c3)cc(=O)c2c(OCCNC(=O)[C@@H](N)CO)c1OC`, -29.2% (active). In the case of `CCCCSc1nc(Nc2ccc(/C(C)=N/NC(N)=S)cc2)c(C#N)c(-c2ccc(F)cc2)n1` it was 90.7%; in that of `COc1cccc(/C=C2\N=C(C)N(CCc3ccc(S(N)(=O)=O)cc3)C2=O)c1`, 89.4%; in that of `O/N=C(\CSc1nnc(-c2c[nH]c3ccccc23)n1-c1ccccc1)c1ccc(Br)cc1`, -36.3% (active). In the case of `Cc1cc(C)nc(NS(=O)(=O)c2ccc(N/C(N)=N/c3nccc(-c4ccccc4)n3)cc2)n1` it was -25.8% (active). As to `CCCCCCCCOc1cccc(S(=O)(=O)Nc2ccc(C)cc2C(=O)O)c1`, the growth is 101%. In the case of `N#Cc1ccc(C(=O)NNC(=O)CSc2nc3sc4c(c3c(=O)n2-c2ccc(Cl)cc2)CCCC4)cc1` it was 67.2%. The value for `OCCCNc1oc(-c2ccccc2)nc1[P+](c1ccccc1)(c1ccccc1)c1ccccc1` was -35.8% (active); that for `COc1cc2oc(-c3cccc(C(=O)Nc4cccc([N+](=O)[O-])c4)c3)cc(=O)c2c(OC)c1OC` was 101%; that for `O=C(c1ccc(Cl)cc1)C1[C@H](c2ccc(Br)cc2)[C@@H](c2ccccc2)NC12C(=O)Nc1ccc(Cl)cc12` (stereo not given in full) was -45.2% (active). In the case of `C/C(=N/O)c1ccc(NC(=O)CSc2nnc(-c3ccc4nc(-c5ccc(Cl)cc5)[nH]c4c3)o2)cc1` it was 81.8%; in that of `Cc1ccc(C(C)C)cc1Oc1cccc(-c2c(-c3ccc(C(F)(F)F)cc3)ncn2C2CCNCC2)n1`, -83.1% (active). Take `Clc1ccc(/C=N/Nc2ncnc3sc4c(c23)CCN(Cc2ccccc2)C4)cc1`: the growth was -8.28% (active). The value for `CCN1CCN(Cc2ccc(C(=O)Nc3cccc(Nc4ccc5c(OC)cccc5n4)c3)cc2C(F)(F)F)CC1` was -57.1% (active); that for `O=c1[nH]c2ccccc2cc1CSc1ccc(Nc2nccc(-c3ccc(Cl)cc3)n2)cc1` was 74.8%. In the case of `Cc1cc(C(NC(=O)C2CC3(CC(Nc4cccc5c4C(=O)N(C4CCC(=O)NC4=O)C5=O)C3)C2)c2ccc3c(c2)OC(F)(F)O3)c(O)c2ncccc12` (stereo not given) it was -16.4% (active); in that of `O=C1c2c(c3c4cc(F)ccc4oc3c3[nH]c4ccc(Br)cc4c23)C(=O)N1O`, 16.9%. In the case of `COc1cc2c3c(n(CCCn4ccnc4)c(=O)c2cc1OC)-c1nc2c(cc1C3=O)OCO2` it was 75.8%.

As to `CC(C)(C)C(=O)c1c2c(c3ccc4c5ccccc5ccc4n13)C(=O)c1ccccc1C2=O`, the growth was 94.2%. In the case of `CCCCCCCCc1ccc(C(=O)Nc2ccc(C)cc2C(=O)O)cc1` it was 92.2%; in that of `Cc1ccc(C(=O)Nc2cc(-c3ccccc3)cc(C(F)(F)F)c2)cc1C#Cc1cnc2cccnn12`, 38.1%; in that of `CC12CC[C@@H]3[C@]4(C)COC(c5c(F)cccc5F)O[C@@H]4CC[C@@]3(C)[C@@H]1CC(C1=CCOC1=O)O2` (stereo not given in full), 60.3%.

For the compound `COc1ccc(OC)c(-n2cc(C#N)c(N)c2C(=O)c2ccc(Cl)cc2Cl)c1`, the growth is 2.46% (active). With `O=C(c1ccccc1)c1ccc2nc(-c3ccc(F)cc3)[nH]c2c1`, the growth was 36.1%.

For the compound `COc1cc(/C=C/C(=O)c2ccc(NC(=O)CSc3nnc(-c4c[nH]c5ccccc45)n3-c3ccccc3)cc2)cc(OC)c1OC`, the growth is 38.6%. The value for `O=C(CSc1nnc(-c2c[nH]c3ccccc23)n1-c1ccccc1)c1ccc(Cl)cc1` was 88.9%; that for `C=CC[n+]1cccc2c3ccccc3ccc21` was 57.2%.
